Hits are enriched below; roughly 19% of the tested compounds scored in any of these assays.
HT1080-NT tox: kills 2HG-producing HT-1080-NT fibrosarcoma cells. Potency, µM (top dose mostly 46.1 µM), hits mostly cytotoxic. HT-1080-NT fibrosarcoma viability, CellTiter-Glo ATP luminescence, 48 h. AID 686970. 360,000 tested, 1.6% active;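 further: NT is the 2HG producing partner of a matched IDH1 knockdown line; nearly all actives have a fitted effect of over 55% in size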
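Read-out is CellTiter-Glo luminescence after 10 minutes at room temperature, following 48 hours' compound treatment of HT-1080-NT cells (750 cells/well, RPMI, 5% FBS, 37 degrees C).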
ELG1 repair inh: ELG1-dependent DNA repair inhibition. HEK293T ELG1-luciferase reporter, luminescence, 16 h; DNA damage induced by 5-fluorouridine. Potency, µM (doses to about 46.1 µM), most hits filed as inhibitors. 330,000 tested, 2.3% active; further: nearly all actives have a fitted effect of over 55% in size
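Overnight (16 hr) co-exposure of 2,000 cells/well to 5-fluorouridine and compound at 37 °C preceded detection. Luciferase was quantified via ONE-Glo luminescence; loss of signal denotes inhibition.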
IL-1B inflam inh: blocks inflammasome-driven IL-1 beta release | activity change, % at 57.5 µM | 360,000 tested, 4.7% active | THP-1 LPS/ATP IL-1B secretion, AlphaLISA, 16 h; active compounds read low; in the data active means activity change below about -50%; inconclusive means mostly about -30% to -49%
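Secreted IL-1B measured by AlphaLISA bead assay after 16 h compound exposure of THP-1 cells; compounds (final up to 57.5 uM) added 1 h before LPS (250 ng/mL) and ATP (1.25 mM) stimulation; lower signal means less secretion.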
DT40 TDP1 CPT: growth inhibition of DT40 Tdp1-/-;hTDP1 cells with camptothecin (screen for TDP1 inhibitors); chicken DT40 Tdp1-/-;hTDP1 cells + 20 nM CPT, ATP luminescence, 48 h; Potency, µM (doses to about 46.2 µM), usual class: inhibitors; 420,000 tested, 12% active; further: nearly all actives have a fitted effect of over 55% in size
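Chicken DT40 Tdp1-/- cells complemented with human TDP1, 400 cells/well, exposed to compounds plus 20 nM camptothecin for at least 48 h at 37 C; viability read as ATP content by CellTiter-Glo luminescence.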
DT40 TDP1 no CPT: qHTS for Inhibitors of human tyrosyl-DNA phosphodiesterase 1 (TDP1): qHTS in cells in absence of CPT. AID 686978, 2013. Potency, µM (series often up to 46.2 µM), usual class: inhibitors. 420,000 tested, 15% active. DT40 Tdp1-/- hTDP1 cells, no CPT, ATP luminescence, 48 h; further: nearly all actives have a fitted effect of over 55% in size
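Growth kinetics read by CellTiter-Glo luminescence after ≥48 hr at 37 °C. Cells: DT40 Tdp1-/- stably carrying human TDP1, 400 per well, compound exposure in the absence of CPT (DMSO vehicle).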
HT1080 IDH1KD tx: kills HT-1080 cells with IDH1 knockdown; HT-1080 IDH1 knockdown viability, ATP luminescence, 48 h; Potency, µM (top dose mostly 46.1 µM), usual class: cytotoxic; 360,000 tested, 2% active; AID 686971
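After a 2 h attachment period, IDH1KD HT-1080 cells took pin-transferred compound for 48 h at 37 °C; ATP-based luminescence after 10 min room-temperature reagent incubation reported viability.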
Large screens that a line does not name were inactive. Unless noted, the call rests on the fitted dose curve; in most records, active means well fitted curve in the direction sought with a large enough effect; inconclusive means small, poorly fitted or top-dose-only effect, or another doubt; inactive means no such curve, though single readings can be large; an effect the other way counts as inactive or inconclusive.

COc1ccc(C2C(C(=O)Nc3ccccc3OC)=C(C)Nc3ncnn32)cc1 (stereo not drawn)	none
CCCN(C(=O)CSCc1ccc(C)cc1)c1c(N)n(Cc2ccccc2)c(=O)[nH]c1=O	none (no result: ELG1 repair inh)
COc1cc(C)cc(C(=O)C=Cc2ccccc2)c1O	HT1080-NT tox 23µM, IL-1B inflam inh -59, DT40 TDP1 CPT inconclusive, DT40 TDP1 no CPT inconclusive, HT1080 IDH1KD tx inconclusive (no result: ELG1 repair inh)
Cc1cc2cc(C(c3nnnn3C3CCCC3)N(Cc3cccnc3)Cc3ccco3)c(=O)[nH]c2cc1C (stereo not drawn)	HT1080-NT tox inconclusive, ELG1 repair inh 18.4µM, IL-1B inflam inh inconclusive, DT40 TDP1 CPT inconclusive, DT40 TDP1 no CPT inconclusive, HT1080 IDH1KD tx 10µM
Clc1ccc2c(N/N=C/c3ccccc3Br)ccnc2c1	HT1080-NT tox inconclusive, IL-1B inflam inh -98, DT40 TDP1 CPT 7.3µM, DT40 TDP1 no CPT 2.9µM, HT1080 IDH1KD tx inconclusive
CC(CC(=O)N(CCC1=CCCCC1)c1c(N)n(Cc2ccccc2)c(=O)[nH]c1=O)c1ccccc1 (stereo not drawn)	HT1080-NT tox inconclusive, DT40 TDP1 CPT 25.9µM, DT40 TDP1 no CPT 16.4µM, HT1080 IDH1KD tx inconclusive
CCCCc1ncc(CN2CCC(n3nccc3NC(=O)c3ccccc3OC)CC2)[nH]1	DT40 TDP1 CPT inconclusive, DT40 TDP1 no CPT 15µM
COc1ccccc1/C=N/NC(=O)c1csc(C)c1C	ELG1 repair inh inconclusive
CCCc1c(-c2cccc(Cl)c2)ncn1CCc1ccccc1OC	HT1080-NT tox inconclusive, DT40 TDP1 CPT inconclusive, DT40 TDP1 no CPT 16µM, HT1080 IDH1KD tx inconclusive (no result: ELG1 repair inh)
CCC(C(N)=NCCc1ccc(OC)c(OC)c1)c1ccccc1 (stereo not drawn)	ELG1 repair inh inconclusive, DT40 TDP1 CPT 15µM, DT40 TDP1 no CPT 8.2µM
CCCC1(c2ccccc2)NC(=O)N(CC(=O)Nc2ccccc2C(F)(F)F)C1=O (stereo not drawn)	none
c1ccc2c(CN3CCOCC3)c3ccccc3c(CN3CCOCC3)c2c1	DT40 TDP1 CPT inconclusive, DT40 TDP1 no CPT inconclusive
CCc1cc(C(=O)N=Nc2c(O)[nH]c3ccc([N+](=O)[O-])cc23)c2ccccc2n1	HT1080-NT tox inconclusive, DT40 TDP1 CPT inconclusive, DT40 TDP1 no CPT inconclusive, HT1080 IDH1KD tx inconclusive
CC(C)OCCCNC(=O)NC(=O)c1ccc(Cl)cc1	DT40 TDP1 CPT inconclusive, DT40 TDP1 no CPT 26µM
COc1ccc2c3c(n(C(=O)OC(C)(C)C)c2c1)C1CC=C(COC(C)=O)CN1CC3 (stereo not drawn)	DT40 TDP1 CPT 16µM, DT40 TDP1 no CPT 16µM (no result: ELG1 repair inh)
CC(C)(C)OC(=O)C[C@@H]1C/C=C\C[C@H](CC(=O)N(CCO)Cc2ccccc2)C(=O)NCCOC1=O	none
CCOC(=O)c1ccccc1NC(=O)Cn1c(=O)n(CCC(=O)N2CCc3ccccc3C2)c(=O)c2ccccc21	DT40 TDP1 CPT 20.6µM, DT40 TDP1 no CPT 8.2µM (no result: HT1080-NT tox, ELG1 repair inh, IL-1B inflam inh, HT1080 IDH1KD tx)
Cc1cc(N2CCC(C)CC2)nc2ccc(NC(=O)CCC(=O)N3CCN(c4ccccc4F)CC3)cc12	DT40 TDP1 CPT 18µM, DT40 TDP1 no CPT 15µM (no result: HT1080-NT tox, ELG1 repair inh, IL-1B inflam inh, HT1080 IDH1KD tx)
Cc1c(C)n2c(SCC(=O)NCc3ccc4c(c3)OCO4)nnc2[nH]c1=O	none
O=c1[nH]c(CSc2nc3ccccc3[nH]2)nc2c1cnn2-c1ccccc1	HT1080-NT tox 23µM, ELG1 repair inh 12µM, IL-1B inflam inh -67, DT40 TDP1 CPT 26µM, DT40 TDP1 no CPT 21µM, HT1080 IDH1KD tx inconclusive
CCN(CC)C(=O)C1CCCN(c2ncnc3c2nc2n3CCCCC2)C1 (stereo not drawn)	DT40 TDP1 no CPT inconclusive (no result: HT1080-NT tox, ELG1 repair inh, IL-1B inflam inh, HT1080 IDH1KD tx)
CN(CCC#N)C(=O)COC(=O)c1ccc(Cl)c(S(N)(=O)=O)c1	none
COc1ccc(C2CC(C)(c3ccc(OC)cc3)Nc3ccccc3N2)cc1 (stereo not drawn)	HT1080-NT tox inconclusive, DT40 TDP1 CPT inconclusive, DT40 TDP1 no CPT 15µM, HT1080 IDH1KD tx inconclusive
O=C(CCCn1c(=O)c2cccn2c2ccccc21)Nc1cccc(Cl)c1	DT40 TDP1 CPT inconclusive, DT40 TDP1 no CPT 18µM (no result: HT1080-NT tox, ELG1 repair inh, IL-1B inflam inh, HT1080 IDH1KD tx)
COc1ccc(-n2c(SCc3ccccc3)nc3c([nH]c4ccccc43)c2=O)cc1	DT40 TDP1 CPT inconclusive, DT40 TDP1 no CPT 23.1µM (no result: HT1080-NT tox, ELG1 repair inh, IL-1B inflam inh, HT1080 IDH1KD tx)

From PubChem BioAssay
